Measured values taken from PubChem BioAssay.

The compounds below were run against NADPH oxidase 2 (Homo sapiens) (UniProt P04839) (assay: NOX2-dependent H2O2 signal modulators, primary screen, NOX inhibitor project, cell-based, HEK293-NOX2, PMA-stimulated, Amplex Red fluorescence (AID 1159; note: test concentration not given here)). Details: 45 min, higher = more signal, called active from +8 up or from −8 down.
Chain of NADPH oxidase 2 (Homo sapiens) (P04839 whole entry, looked up): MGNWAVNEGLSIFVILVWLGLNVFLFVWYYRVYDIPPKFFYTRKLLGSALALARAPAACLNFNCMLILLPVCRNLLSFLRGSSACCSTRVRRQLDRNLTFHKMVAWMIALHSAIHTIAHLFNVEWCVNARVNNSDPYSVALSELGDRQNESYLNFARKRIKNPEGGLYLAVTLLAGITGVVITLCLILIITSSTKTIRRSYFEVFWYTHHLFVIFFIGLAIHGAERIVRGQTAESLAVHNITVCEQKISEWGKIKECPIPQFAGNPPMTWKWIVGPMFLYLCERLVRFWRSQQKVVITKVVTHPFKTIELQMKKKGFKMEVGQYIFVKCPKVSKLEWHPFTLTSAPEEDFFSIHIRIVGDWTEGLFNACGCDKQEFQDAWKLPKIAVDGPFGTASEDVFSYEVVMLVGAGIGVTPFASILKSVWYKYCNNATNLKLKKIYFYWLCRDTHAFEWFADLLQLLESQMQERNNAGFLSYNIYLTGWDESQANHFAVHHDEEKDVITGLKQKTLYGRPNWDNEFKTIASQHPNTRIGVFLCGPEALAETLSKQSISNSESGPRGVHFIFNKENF

z-score, inactive:
CC(C)C(=C=CC[C@H](O)c1ccccc1OCCO)C[C@H](O)COCc1ccccc1 -1.34
CC(C)NC(=O)[C@@]1(c2ccc([N+](=O)[O-])cc2)CC(=O)N(CC23CC4CC(CC(C4)C2)C3)[C@@H]1c1ccc(CO)cc1 -0.108
CC(C)=C1C(=O)C(c2ccccc2)=C2CN3C(=O)N(CCc4ccccc4)C(=O)[C@]3(C)[C@H]21 -1.16
[N-]=[N+]=Nc1ccccc1[C@H]1OC(c2ccc(OCCCO)cc2)=N[C@@]1(Cc1ccccc1)C(=O)NCC(O)CO (stereo partly specified) -0.455
COCCCNC(=O)[C@@]1(CCS(=O)(=O)c2ccccc2)COC(c2ccc(OCCCO)cc2)=N1 -0.556
CC(C)(C)N1CC=CC23O[C@@H]4C=CCOC(=O)[C@@H]4[C@H]2C(=O)N(CCO)[C@@H]3C1=O (stereo partly specified) 1.09
CN(C)CCCCNC(=O)[C@H]1C[C@H]2C(=O)NCC(=O)N2[C@H]1c1ccc(O)cc1 1.06
CC(C)C(O)C1C=CC2C(=O)NC(=O)C2N1Nc1ccccn1 (stereo unspecified) -1.22
O=C1C2C=CC(C(O)c3ccc([N+](=O)[O-])cc3)N(Nc3ccccc3F)C2C(=O)N1c1ccccc1 (stereo unspecified) -2.54
CN(C)CCCC[C@@H]1NC(=O)[C@@H]2C[C@H](C(=O)NCCCCCN)[C@H](c3cccc(OCCO)c3)N2C1=O 0.635
CC1CC/C=C\[C@H]2OC34C=CCN(Cc5ccccc5)C(=O)[C@H]3N(CCCCCCO)C(=O)[C@@H]4C2C(=O)O1 (stereo partly specified) 1.71
C=CCC(OC(C)=O)[C@@H]1[C@@H](N(Cc2cccc3ccccc23)C(=O)c2ccc(-c3ccccc3)cc2)c2cc(OCCCO)ccc2N1C(=O)Cc1ccc2ccccc2c1 (stereo partly specified) -1.49
CC(C)NC(=O)[C@@]1(C)c2ccccc2C(=O)N(Cc2ccccc2)[C@H]1c1ccc(CO)cc1 -1.34
COC(=O)[C@@]1(Cc2ccccc2)[C@H]2c3cc(C(=O)N4CCCC4)n(Cc4ccc(OC)c(OC)c4)c3C[C@H]2CN1C(=O)c1ccccc1 0.136
O=C1C[C@@](C(=O)NCc2ccccc2)(c2ccc([N+](=O)[O-])cc2)[C@@H](c2ccc(CO)cc2)N1C1CCCCC1 -0.522
[N-]=[N+]=Nc1ccccc1[C@@H]1OC(c2ccc(OCCCO)cc2)=N[C@]1(CCS(=O)(=O)c1ccccc1)C(=O)NCC(O)CO (stereo partly specified) -3.11
CCOC(=O)C[C@H]1[C@H](OC(=O)c2ccccc2-c2ccccc2)[C@@H](NC(=O)c2ccc3ccccc3c2)c2cc(OCCCO)ccc2N1C(=O)Cc1ccc(OC)cc1 0.0357
CCOC(=O)C[C@H]1[C@H](OC(=O)Cc2ccc3c(c2)OCO3)[C@@H](NC(=O)Cc2ccc(OC)cc2)c2cc(OCCCO)ccc2N1C(=O)Cc1ccc(OC)cc1 -0.988
Cc1ccc(C(C)CC(O)C2C=CC3C(=O)N(C)C(=O)C3N2Nc2ccccc2)o1 (stereo unspecified) -1.73
Cc1ccc(S[C@]2(C(=O)NCC(F)(F)F)CC(=O)N(Cc3ccccc3C(F)(F)F)[C@@H]2c2ccc(CO)cc2)cc1 -2.02
COC(=O)[C@]1(Cc2ccccc2)N=C(c2ccc(OCCCO)cc2)O[C@@H]1c1ccccc1CN=[N+]=[N-] -4.51
COC(=O)C(CC#Cc1ccc2c(c1)[C@]1(C(=O)N2)[C@H](c2ccc(OCCO)cc2)N2[C@H](c3ccccc3)[C@H](c3ccccc3)OC(=O)[C@H]2[C@@H]1C(=O)N1CCCCCCC1)C(=O)OC 0.783
C[C@]1(C(=O)O)c2ccccc2C(=O)N(Cc2cc(F)cc(C(F)(F)F)c2)[C@H]1c1ccc(CO)cc1 0.477
O=C(NC1CC1)[C@@H]1c2ccccc2C(=O)N(CC23CC4CC(CC(C4)C2)C3)[C@H]1c1ccc(CO)cc1 0.507
COC(=O)[C@@]1(Cc2ccc(OC)cc2)[C@H]2c3cc(C(=O)N4CCCC4)n(CCn4cc([N+](=O)[O-])nc4C)c3C[C@H]2CN1C(=O)c1ccccc1 0.54
CC1CC/C=C\[C@H]2OC34C=CCN(c5ccc6ccccc6c5)C(=O)[C@H]3N(C(C)CO)C(=O)[C@@H]4C2C(=O)O1 (stereo partly specified) 0.995
O=C1C[C@]2(c3ccc([N+](=O)[O-])cc3)C(=O)N(C3CC3)c3cc(CO)ccc3[C@H]2N1C1CCCCC1 0.0692
CCN(CC)c1ccc(N2CC=CC34O[C@@H]5C=CCCOC(=O)C5[C@H]3C(=O)N(C(C)CO)[C@@H]4C2=O)cc1 (stereo partly specified) -0.748
COC(=O)[C@@]1(Cc2ccccc2)[C@H]2c3cc(C(=O)N(C)C)n(CCO)c3C[C@H]2CN1C(=O)c1ccccc1 0.714
COc1cc(CO)cc(I)c1O[C@H]1C=C(C(=O)NCCO)C[C@@H](NC2CCCCCC2)[C@@H]1O 0.287
O=C1C2C=CC(C(O)c3cccs3)N(Nc3ccc([N+](=O)[O-])cc3)C2C(=O)N1c1ccccc1 (stereo unspecified) -0.437
CCOC(=O)C[C@H]1[C@H](OC(=O)c2ccccc2-c2ccccc2)[C@@H](NC(=O)C2CCCCC2)c2cc(OCCCO)ccc2N1C(=O)c1ccc2ccccc2n1 0.618
COC(=O)[C@@]1(Cc2ccc(F)cc2)[C@H]2c3cc(C(=O)N4CCCC4)n(Cc4ccccn4)c3C[C@H]2CN1C(=O)c1ccccc1 0.553
C=C(CCCC)/C(=C/C[C@H](OC(=O)c1ccncc1)c1ccccc1OCCO)c1cc(C(=O)OC)ccc1OC 0.559
O=C(NCc1ccccc1)[C@@H]1c2ccccc2C(=O)N(Cc2cc(C(F)(F)F)cc(C(F)(F)F)c2)[C@H]1c1ccc(CO)cc1 0.736
COc1ccc([Si](C)(C)[C@H]2[C@H](CCO)O[C@@]3(C(=O)N(Cc4ccc(NC(=O)[C@H](C)O)cc4)c4ccccc43)[C@@H]2C)cc1 0.25
